Results filed as inconclusive are left out. Calls of active or inactive are those of the source. The calls were made as follows, unless noted: active = hit-call score of the fitted dose curve at least 0.9, where 1 is the maximum; inconclusive = response in the unintended direction; inactive = score below 0.9.
Experiments:
[1] = target: human RAR-related Orphan Receptor gamma (RORg), RORC (gene 6097) (UniProt P51449); experiment: ATG_RORg_TRANS: Attagene TRANS-FACTORIAL HepG2 Assay for human RAR-related Orphan Receptor gamma (RORg) (AID 2283011)
Procedure, shortened: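 Transient MRTU transfection of HepG2 (TRANS format, exogenous NR-Gal4 chimera). 24 h dosing. Total RNA → oligo(dT) RT → PCR → 6-FAM labelling → HpaI cut → CE. Gain vs DMSO.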

[2] = target: Retinoic acid receptor RXR-alpha (Homo sapiens) (UniProt P19793); experiment: ATG_RXRa_TRANS: Attagene TRANS-FACTORIAL HepG2 Assay for human Retinoid X Receptor alpha (RXRa) (AID 2283012)
Procedure, shortened: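 HepG2 cells transiently transfected with GAL4-UAS reporter units and chimeric RXRa-Gal4 protein, treated 24 h. Reporter mRNA measured by RT-PCR, fluorescent labelling, HpaI digestion and capillary electrophoresis. Induction fitted against DMSO.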

[3] = target: human Peroxisome Proliferator-activated Receptor delta (PPARd), PPARD (gene 5467) (UniProt Q03181); experiment: ATG_PPARd_TRANS: Attagene TRANS-FACTORIAL HepG2 Assay for human Peroxisome Proliferator-activated Receptor delta (PPARd) (AID 2283002)
Procedure, shortened: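 Measured quantity: GAL4-UAS reporter transcript induction in HepG2 after 24 h chemical dosing, with NR-Gal4 chimeras supplied by transient transfection. Detection by RT-PCR and capillary electrophoresis; upward fit against DMSO.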

[4] = target: Peroxisome proliferator-activated receptor gamma (Homo sapiens) (UniProt P37231); experiment: ATG_PPARg_TRANS: Attagene TRANS-FACTORIAL HepG2 Assay for human Peroxisome Proliferator-activated Receptor-gamma (PPARg) (AID 2283007)
Procedure, shortened: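 After 24 h of chemical exposure, transfected HepG2 cells carrying PPARγ-Gal4 chimera reporter constructs are lysed for RNA. Reporter transcripts are measured by RT-PCR and capillary electrophoresis with fluorescent labelling, and gain of signal is fitted versus DMSO.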

[5] = target: human Retinoic Acid Receptor gamma (RARg), RARG (gene 5916) (UniProt P13631); experiment: ATG_RARg_TRANS: Attagene TRANS-FACTORIAL HepG2 Assay for human Retinoic Acid Receptor gamma (RARg) (AID 2283009)
Procedure, shortened: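 HepG2 transiently transfected with GAL4-UAS reporter units and chimeric NR-Gal4 constructs; 24 h compound exposure. Reporter mRNA quantified by RT-PCR, FAM labeling, HpaI digestion and capillary electrophoresis; gain-of-signal versus DMSO.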

[6] = target: human RAR-related Orphan Receptor beta (RORb), RORB (gene 6096) (UniProt Q92753); experiment: ATG_RORb_TRANS: Attagene TRANS-FACTORIAL HepG2 Assay for human RAR-related Orphan Receptor beta (RORb) (AID 2283010)
Procedure, shortened: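 HepG2 cells transiently transfected with GAL4-UAS reporter units expressing chimeric NR-Gal4 protein; reporter mRNA measured 24 h after dosing by RT-PCR, 6-FAM labelling and capillary electrophoresis. Gain-of-signal fitted relative to DMSO baseline.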

[7] = target: human Thyroid Receptor alpha (THRa1), THRA (gene 7067) (UniProt P10827); experiment: ATG_THRa1_TRANS: Attagene TRANS-FACTORIAL HepG2 Assay for human Thyroid Receptor alpha (THRa1) (AID 2283014)
Procedure, shortened: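 Transient HepG2 transfection, NR-Gal4 chimera driving GAL4-UAS reporters; 24 h compound exposure; total RNA, oligo(dT) RT, PCR, fluorescent primer extension, capillary electrophoresis. Upward direction vs DMSO control.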

[8] = target: Nuclear receptor subfamily 1 group I member 2 (Homo sapiens) (UniProt O75469); experiment: ATG_PXR_TRANS: Attagene TRANS-FACTORIAL HepG2 Assay for human Pregnane X Receptor (PXR) (AID 2283008)
Procedure, shortened: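 Fluorescence intensity of FAM-labelled, HpaI-digested reporter amplicons, separated by capillary electrophoresis, quantifies induction. HepG2 cells with PXR-Gal4 trans-reporter system were exposed 24 h; DMSO defines baseline.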

[9] = target: human Retinoic Acid Receptor beta (RARb), RARB (gene 5915) (UniProt P10826); experiment: ATG_RARb_TRANS: Attagene TRANS-FACTORIAL HepG2 Assay for human Retinoic Acid Receptor beta (AID 2283004)
Procedure, shortened: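 Readout is reporter mRNA induction: RNA reverse-transcribed, PCR-amplified, FAM-labelled, HpaI-cut and resolved by capillary electrophoresis. Transiently transfected HepG2 cells carrying exogenous NR–Gal4 chimeras were dosed for 24 h; activity fitted upward relative to DMSO.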

[10] = target: Retinoic acid receptor alpha (Homo sapiens) (UniProt P10276); experiment: ATG_RARa_TRANS: Attagene TRANS-FACTORIAL HepG2 Assay for human Retinoic Acid Receptor alpha (RARa) (AID 2283005)
Procedure, shortened: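 HepG2 cells transiently transfected with multiple reporter units expressing chimeric RARα-GAL4 fusion, with GAL4-UAS-driven reporters. After 24 h compound exposure, reporter mRNA induction quantified by RT-PCR and capillary electrophoresis with fluorescent labeling; gain-of-signal fitted relative to DMSO control.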

[11] = target: human Retinoid X Receptor beta (RXRb), RXRB (gene 6257) (UniProt P28702); experiment: ATG_RXRb_TRANS: Attagene TRANS-FACTORIAL HepG2 Assay for human Retinoid X Receptor beta (RXRb) (AID 2283013)
Procedure, shortened: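 HepG2 cells were transiently transfected with multiplexed GAL4-UAS reporters and a chimeric RXRb-Gal4 construct, then exposed for 24 h. Reporter mRNA was quantified by RT-PCR, FAM labeling, HpaI digestion and capillary electrophoresis; gain of signal was scored against DMSO.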

[12] = read-out: Intercellular Adhesion Molecule 1 (ICAM1), ICAM1 (gene 3383); experiment: BSK_3C_ICAM1: BioMAP Diversity Plus: 3C Assay for Intercellular Adhesion Molecule 1 (ICAM1) Biomarker Activity (AID 2283003; active = hit-call score of the fitted dose curve at least 0.9, where 1 is the maximum; inactive = score below 0.9); conditions: primary human endothelial cells (HUVEC); actives raise or lower the signal
Procedure, shortened: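 HUVEC primary cells stimulated under 3C conditions; ICAM1 measured by ELISA 24 h after compound dosing. Curves fitted bidirectionally against the DMSO baseline. Overt cytotoxicity checked by SRB staining of parallel cultures.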

[13] = BSK_3C_Proliferation: Cell Proliferation Assessment in the BioMAP Diversity Plus: 3C Assay (AID 2283006; active = hit-call score of the fitted dose curve at least 0.9, where 1 is the maximum; inactive = score below 0.9); conditions: primary human endothelial cells (HUVEC)
Procedure, shortened: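 Subconfluent HUVEC (3C system) cultured with chemical; relative cell number read at 48 h by sulforhodamine B total-protein staining (0.1% SRB after 10% TCA fixation, 560 nm). Bidirectional fit relative to DMSO.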

[14] = read-out: E-selectin (Homo sapiens) (UniProt P16581); experiment: BSK_3C_Eselectin: BioMAP Diversity Plus: 3C Assay for Eselectin Biomarker Activity (AID 2283015; active = hit-call score of the fitted dose curve at least 0.9, where 1 is the maximum; inactive = score below 0.9); conditions: primary human endothelial cells (HUVEC); actives raise or lower the signal
Procedure, shortened: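 HUVEC, 3C stimulation; compound exposure 24 h; E-selectin by ELISA; gain- or loss-of-signal fitted bidirectionally vs DMSO baseline.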

[15] = read-out: Interleukin-1 alpha (IL1a), IL1A (gene 3552); experiment: BSK_BE3C_IL1a: BioMAP Diversity Plus: BE3C Assay for Interleukin-1 alpha (IL1a) Biomarker Activity (AID 2283016; active = hit-call score of the fitted dose curve at least 0.9, where 1 is the maximum; inactive = score below 0.9); conditions: primary human bronchial epithelial cells; actives raise or lower the signal
Procedure, shortened: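 Human primary bronchial epithelial cells, 24 h chemical exposure; IL-1a quantified by ELISA, fitted bidirectionally against DMSO. Cytotoxicity assessed in parallel by SRB total-protein staining at the time of measurement.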

[16] = read-out: Monocyte Chemoattractant Protein-1 (MCP1), CCL2 (gene 6347); experiment: BSK_3C_MCP1: BioMAP Diversity Plus: 3C Assay for Monocyte Chemoattractant Protein-1 (MCP1) Biomarker Activity (AID 2283017; active = hit-call score of the fitted dose curve at least 0.9, where 1 is the maximum; inactive = score below 0.9); conditions: primary human endothelial cells (HUVEC); actives raise or lower the signal
Procedure, shortened: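 HUVEC, 3C system; 24 h chemical exposure; MCP-1 by ELISA; bidirectional curve fit vs DMSO baseline.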

[17] = read-out: Monocyte Chemoattractant Protein-1 (MCP1), CCL2 (gene 6347); experiment: BSK_4H_MCP1: BioMAP Diversity Plus: 4H Assay for Monocyte Chemoattractant Protein-1 (MCP1) Biomarker Activity (AID 2283018; active = hit-call score of the fitted dose curve at least 0.9, where 1 is the maximum; inactive = score below 0.9); conditions: primary human endothelial cells (HUVEC); actives raise or lower the signal
Procedure, shortened: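 Human umbilical vein endothelial cells (4H system) exposed to chemicals for 24 h in 96-well format. MCP-1 measured by ELISA; bidirectional fitting against DMSO, with SRB total-protein staining in parallel cultures for cytotoxicity.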

Measured: AC50

Sequence of Retinoic acid receptor alpha (Homo sapiens) (P10276 whole entry, looked up, the tested form may be a part): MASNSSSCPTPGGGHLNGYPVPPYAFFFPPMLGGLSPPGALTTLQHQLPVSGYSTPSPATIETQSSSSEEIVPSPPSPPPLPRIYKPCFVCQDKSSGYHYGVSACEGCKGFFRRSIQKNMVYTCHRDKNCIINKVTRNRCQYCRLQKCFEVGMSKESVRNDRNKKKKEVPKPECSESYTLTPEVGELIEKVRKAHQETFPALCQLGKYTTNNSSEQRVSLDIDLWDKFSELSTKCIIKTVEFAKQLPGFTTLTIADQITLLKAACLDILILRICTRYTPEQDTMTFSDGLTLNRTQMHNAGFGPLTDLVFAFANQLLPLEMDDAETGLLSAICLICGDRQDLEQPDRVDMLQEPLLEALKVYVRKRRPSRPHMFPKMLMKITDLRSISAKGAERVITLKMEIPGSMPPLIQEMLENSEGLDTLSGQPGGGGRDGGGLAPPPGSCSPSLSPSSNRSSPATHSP
Sequence of Nuclear receptor subfamily 1 group I member 2 (Homo sapiens) (O75469 whole entry, looked up, the tested form may be a part): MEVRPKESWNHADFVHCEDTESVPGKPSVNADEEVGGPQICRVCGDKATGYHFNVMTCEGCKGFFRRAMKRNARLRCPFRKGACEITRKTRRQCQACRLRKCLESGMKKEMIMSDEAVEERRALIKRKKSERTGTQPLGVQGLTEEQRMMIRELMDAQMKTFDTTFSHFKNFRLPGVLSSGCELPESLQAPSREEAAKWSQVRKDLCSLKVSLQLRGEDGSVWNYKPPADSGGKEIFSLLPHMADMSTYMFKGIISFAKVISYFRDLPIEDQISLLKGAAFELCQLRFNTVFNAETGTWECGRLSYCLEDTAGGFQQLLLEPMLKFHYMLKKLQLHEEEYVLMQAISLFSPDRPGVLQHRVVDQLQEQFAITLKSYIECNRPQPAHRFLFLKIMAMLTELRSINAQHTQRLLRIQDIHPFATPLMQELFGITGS
Sequence of human Retinoic Acid Receptor beta (RARb), RARB (gene 5915) (P10826 whole entry, looked up, the tested form may be a part): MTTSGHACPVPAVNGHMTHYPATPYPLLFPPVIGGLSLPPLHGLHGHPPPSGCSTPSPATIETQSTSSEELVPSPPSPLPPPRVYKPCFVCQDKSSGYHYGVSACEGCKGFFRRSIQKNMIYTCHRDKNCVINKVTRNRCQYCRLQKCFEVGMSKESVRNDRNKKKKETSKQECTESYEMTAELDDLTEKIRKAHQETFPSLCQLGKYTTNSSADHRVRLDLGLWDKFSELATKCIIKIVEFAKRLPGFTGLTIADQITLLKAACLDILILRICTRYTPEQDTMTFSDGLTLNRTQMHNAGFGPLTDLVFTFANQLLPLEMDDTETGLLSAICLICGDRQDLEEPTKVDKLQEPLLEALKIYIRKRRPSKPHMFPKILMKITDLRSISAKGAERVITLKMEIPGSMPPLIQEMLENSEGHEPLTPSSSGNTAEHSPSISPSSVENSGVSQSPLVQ
Sequence of human Retinoid X Receptor beta (RXRb), RXRB (gene 6257) (P28702 whole entry, looked up, the tested form may be a part): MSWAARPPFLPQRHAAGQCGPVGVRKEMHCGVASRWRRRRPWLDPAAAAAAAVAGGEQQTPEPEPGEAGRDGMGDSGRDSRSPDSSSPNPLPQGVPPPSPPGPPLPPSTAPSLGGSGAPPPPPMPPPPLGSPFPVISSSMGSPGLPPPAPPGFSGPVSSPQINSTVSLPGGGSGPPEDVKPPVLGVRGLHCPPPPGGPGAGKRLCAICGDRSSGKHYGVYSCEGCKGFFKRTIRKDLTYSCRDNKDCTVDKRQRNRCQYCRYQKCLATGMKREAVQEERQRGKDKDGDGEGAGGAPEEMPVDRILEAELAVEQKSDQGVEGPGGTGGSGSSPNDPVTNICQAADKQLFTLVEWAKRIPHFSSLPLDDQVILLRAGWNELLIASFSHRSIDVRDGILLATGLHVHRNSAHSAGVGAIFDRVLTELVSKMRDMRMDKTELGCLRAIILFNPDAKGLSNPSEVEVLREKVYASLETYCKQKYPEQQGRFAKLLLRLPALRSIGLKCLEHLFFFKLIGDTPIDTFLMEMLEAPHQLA
Sequence of human RAR-related Orphan Receptor gamma (RORg), RORC (gene 6097) (P51449 whole entry, looked up, the tested form may be a part): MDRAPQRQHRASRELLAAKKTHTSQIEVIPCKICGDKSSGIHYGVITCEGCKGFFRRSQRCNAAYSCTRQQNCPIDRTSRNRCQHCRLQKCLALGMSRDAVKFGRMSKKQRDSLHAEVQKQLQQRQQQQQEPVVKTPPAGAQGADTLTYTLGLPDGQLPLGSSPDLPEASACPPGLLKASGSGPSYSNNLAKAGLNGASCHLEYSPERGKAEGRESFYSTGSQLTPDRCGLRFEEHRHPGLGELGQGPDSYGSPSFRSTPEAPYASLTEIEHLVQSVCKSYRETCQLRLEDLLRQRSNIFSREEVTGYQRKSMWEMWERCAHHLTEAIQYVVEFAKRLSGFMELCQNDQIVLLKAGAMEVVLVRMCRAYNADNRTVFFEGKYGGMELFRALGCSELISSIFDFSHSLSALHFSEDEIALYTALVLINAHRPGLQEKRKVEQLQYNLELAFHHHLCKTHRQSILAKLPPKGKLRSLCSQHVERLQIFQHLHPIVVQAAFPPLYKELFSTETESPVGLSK
Sequence of Peroxisome proliferator-activated receptor gamma (Homo sapiens) (P37231 whole entry, looked up, the tested form may be a part): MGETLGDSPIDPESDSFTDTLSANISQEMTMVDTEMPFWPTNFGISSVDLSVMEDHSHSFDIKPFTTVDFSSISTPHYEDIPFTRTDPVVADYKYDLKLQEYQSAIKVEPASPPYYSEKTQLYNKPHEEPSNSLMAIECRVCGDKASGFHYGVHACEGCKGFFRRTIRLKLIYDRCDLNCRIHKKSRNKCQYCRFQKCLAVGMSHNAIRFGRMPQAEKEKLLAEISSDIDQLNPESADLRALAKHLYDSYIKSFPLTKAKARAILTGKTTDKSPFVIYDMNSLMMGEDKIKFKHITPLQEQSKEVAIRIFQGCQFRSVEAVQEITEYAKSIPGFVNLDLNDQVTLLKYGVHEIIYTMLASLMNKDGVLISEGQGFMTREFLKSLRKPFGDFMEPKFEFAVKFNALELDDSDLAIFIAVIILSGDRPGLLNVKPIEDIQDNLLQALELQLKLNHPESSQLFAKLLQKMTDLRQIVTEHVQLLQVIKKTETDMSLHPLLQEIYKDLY
Sequence of human Retinoic Acid Receptor gamma (RARg), RARG (gene 5916) (P13631 whole entry, looked up, the tested form may be a part): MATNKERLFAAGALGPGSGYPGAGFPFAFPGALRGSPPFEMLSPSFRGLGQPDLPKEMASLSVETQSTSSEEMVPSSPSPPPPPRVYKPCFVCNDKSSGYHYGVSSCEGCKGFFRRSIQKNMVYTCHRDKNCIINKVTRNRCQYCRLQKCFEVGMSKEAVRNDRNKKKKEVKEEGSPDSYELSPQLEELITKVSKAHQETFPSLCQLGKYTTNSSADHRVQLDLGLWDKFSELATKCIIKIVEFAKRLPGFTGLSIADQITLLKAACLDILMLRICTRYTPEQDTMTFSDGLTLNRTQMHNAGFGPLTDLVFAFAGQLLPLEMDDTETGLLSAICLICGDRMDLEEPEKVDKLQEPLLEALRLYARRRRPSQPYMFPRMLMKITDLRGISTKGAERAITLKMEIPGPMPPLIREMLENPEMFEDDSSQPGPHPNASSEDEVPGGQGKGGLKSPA
Sequence of human Thyroid Receptor alpha (THRa1), THRA (gene 7067) (P10827 whole entry, looked up, the tested form may be a part): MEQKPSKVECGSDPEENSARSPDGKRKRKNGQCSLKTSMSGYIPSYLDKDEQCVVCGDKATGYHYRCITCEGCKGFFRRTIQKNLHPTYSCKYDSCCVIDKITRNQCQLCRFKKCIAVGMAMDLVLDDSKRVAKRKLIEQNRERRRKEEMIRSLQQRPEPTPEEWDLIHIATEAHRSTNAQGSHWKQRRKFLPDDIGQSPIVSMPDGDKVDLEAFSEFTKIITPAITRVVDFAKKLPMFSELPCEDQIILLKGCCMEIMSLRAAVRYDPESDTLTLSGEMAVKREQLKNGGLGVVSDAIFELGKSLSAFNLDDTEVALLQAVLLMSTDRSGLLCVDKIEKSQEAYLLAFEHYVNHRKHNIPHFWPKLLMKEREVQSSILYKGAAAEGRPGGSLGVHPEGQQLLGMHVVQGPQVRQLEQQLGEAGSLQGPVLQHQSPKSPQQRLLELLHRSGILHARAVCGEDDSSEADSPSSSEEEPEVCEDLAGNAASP
Sequence of human RAR-related Orphan Receptor beta (RORb), RORB (gene 6096) (Q92753 whole entry, looked up, the tested form may be a part): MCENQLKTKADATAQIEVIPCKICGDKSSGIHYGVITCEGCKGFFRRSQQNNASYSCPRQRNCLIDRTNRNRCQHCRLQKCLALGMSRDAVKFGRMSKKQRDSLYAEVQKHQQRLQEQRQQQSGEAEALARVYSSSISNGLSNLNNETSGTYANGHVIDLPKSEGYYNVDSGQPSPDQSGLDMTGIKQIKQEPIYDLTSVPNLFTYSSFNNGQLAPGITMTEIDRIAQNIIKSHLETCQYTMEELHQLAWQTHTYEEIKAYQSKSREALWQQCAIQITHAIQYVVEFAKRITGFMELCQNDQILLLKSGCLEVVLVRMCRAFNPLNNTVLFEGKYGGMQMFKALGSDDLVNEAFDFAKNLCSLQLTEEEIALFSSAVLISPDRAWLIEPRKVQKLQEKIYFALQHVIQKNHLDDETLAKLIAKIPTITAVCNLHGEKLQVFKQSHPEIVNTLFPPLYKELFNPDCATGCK
Sequence of E-selectin (Homo sapiens) (P16581 whole entry, looked up): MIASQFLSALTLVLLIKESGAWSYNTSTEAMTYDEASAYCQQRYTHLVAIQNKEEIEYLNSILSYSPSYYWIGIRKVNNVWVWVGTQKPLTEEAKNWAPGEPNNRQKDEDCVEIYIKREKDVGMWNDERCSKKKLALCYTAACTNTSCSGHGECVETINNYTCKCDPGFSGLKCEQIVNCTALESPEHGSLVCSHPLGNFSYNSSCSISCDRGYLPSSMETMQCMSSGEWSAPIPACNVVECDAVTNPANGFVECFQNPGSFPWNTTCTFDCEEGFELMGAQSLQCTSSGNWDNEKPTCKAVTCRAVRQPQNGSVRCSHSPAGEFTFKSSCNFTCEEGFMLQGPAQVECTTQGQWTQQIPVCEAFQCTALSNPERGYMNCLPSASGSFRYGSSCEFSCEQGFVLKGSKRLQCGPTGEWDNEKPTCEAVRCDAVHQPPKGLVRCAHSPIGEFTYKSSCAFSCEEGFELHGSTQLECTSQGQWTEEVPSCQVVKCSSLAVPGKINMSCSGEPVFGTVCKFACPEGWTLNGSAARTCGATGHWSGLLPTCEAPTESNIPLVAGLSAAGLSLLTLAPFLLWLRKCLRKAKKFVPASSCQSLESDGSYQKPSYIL

CCCC(=O)OCC(COC(=O)CCC)OC(=O)CCC
inactive: [1] | [2]

Nc1c(Br)cc([N+](=O)[O-])cc1Br
inactive: [3] | [4] | [5] | [6] | [1] | [7]

CCCCC(CC)COC(=O)c1ccc(N(C)C)cc1 (stereo unspecified)
active: [4] 30.3 µM | [8] 27.2 µM
inactive: [3] | [6] | [7]

O=c1[nH]cccc1O
inactive: [9] | [10] | [4] | [5] | [6] | [1] | [7]

Brc1ccccn1
inactive: [9] | [4] | [8] | [6] | [1] | [2] | [7]

CC(C)(C)c1cc(Cc2cc(C(C)(C)C)c(O)c(C(C)(C)C)c2)cc(C(C)(C)C)c1O
active: [11] 15.7 µM
inactive: [9] | [10] | [4] | [5] | [7]

CC(=O)CCC(C)C
inactive: [10] | [8] | [5] | [1]

OCC1CCCO1 (stereo unspecified)
inactive: [3] | [9] | [8] | [5] | [11]

OCCCc1cccnc1
inactive: [3] | [10] | [4] | [5] | [1] | [11] | [7]

CCOCN(C(=O)CS(=O)(=O)O)c1c(C)cccc1CC
inactive: [9] | [4] | [5] | [6] | [1] | [7]

CCN(CC)c1ccc(C=O)c(O)c1
active: [4] 15.3 µM
inactive: [12] | [13] | [8] | [1] | [11] | [14] | [15] | [16] | [17]

CCCCCCCCCc1ccc(OCCO)cc1
inactive: [3] | [4] | [5] | [2] | [11] | [7]
active: [8] 0.732 µM

OCCCCl
inactive: [3] | [9] | [10] | [11] | [7]

Cc1ccc(S(=O)(=O)C(I)I)cc1
inactive: [3] | [4] | [5] | [2] | [11] | [7]
active: [12] 3.35 µM | [14] 3.08 µM | [16] 2.58 µM | [17] 1.43 µM

CN(C)C(C)(C)CO
inactive: [3] | [8] | [1] | [2] | [7]

CCc1cc(Cc2cc(CC)c(N)c(CC)c2)cc(CC)c1N
active: [4] 0.886 µM | [8] 1.08 µM
inactive: [3] | [5] | [6] | [2]

CCN=c1cc2oc3cc(NCC)c(C)cc3c(-c3ccccc3C(=O)OCC)c-2cc1C
inactive: [3] | [9] | [4] | [8] | [1] | [11] | [7]

CC(C)=CCCC(C)O (stereo unspecified)
inactive: [4] | [11]

CCOC(=O)CC(=O)C(F)(F)C(F)(F)F
inactive: [12] | [4] | [8] | [5] | [2] | [14] | [15] | [16] | [17]

CCOC(=O)C1CC(=O)C(=C(O)C2CC2)C(=O)C1 (stereo unspecified)
inactive: [3] | [4] | [8] | [6]

Cc1cccc(C)n1
inactive: [9] | [4] | [1] | [11] | [7]

O=S(=O)(O)c1ccc(Cl)cc1
inactive: [3] | [4] | [6] | [2]

COCCOCCC[Si](C)(O[Si](C)(C)C)O[Si](C)(C)C
active: [8] 1.47 µM | [11] 33.4 µM
inactive: [3] | [9] | [4] | [5] | [1] | [2] | [7]

O=C(c1ccccc1)c1ccc(Cl)cc1
inactive: [3] | [7]
active: [4] 51.6 µM | [8] 37.1 µM | [11] 68.7 µM

CCOCOCC
inactive: [3] | [9] | [10] | [4] | [5] | [2] | [7]

CO[Si](CCCOCC1CO1)(OC)OC (stereo unspecified)
inactive: [3] | [1] | [11]

N#CCCOCCC#N
inactive: [10] | [4] | [5] | [1] | [7]

OCCC(O)CO (stereo unspecified)
inactive: [5] | [11] | [7]

Reference: PubChem BioAssay (EPA / NIEHS)
